Screening results from PubChem BioAssay.
Hits are enriched below; roughly 3.5% of the tested compounds scored in any of these assays.
MITF inh – inhibitors of human MITF. O75030. AlphaScreen MITF homodimerization, bead proximity signal. inhibition, % at 2.6 µM. actives 0.91% (n = 650,000); in the data active = inhibition above about 50%;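 note: 0% = vehicle wells with protein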
TEAD-YAP inh – TEAD-YAP interaction inhibition; AID 1259422; actives 1.4% (n = 640,000); HEK-TIYL cells, TEAD-Gal4/YAP UAS-luciferase luminescence; inhibition, % at 9.12 µM; in the data active = inhibition above about 32%;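 note: 0% = median of test compound wells and 100% = reference inhibitor wells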
FBW7 act – human FBW7 E3 ligase activation, primary screen. AlphaScreen FBW7–phospho-cyclin E peptide binding, activator screen. Q969H0. normalized activity (activation), % at 26.1 µM. AID 1259310. actives 0.13% (n = 650,000); in the data active = normalized activity above about 1.9%;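 note: purified mutant Fbw7 with reduced substrate affinity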
Target sequence (Q969H0 whole entry, looked up): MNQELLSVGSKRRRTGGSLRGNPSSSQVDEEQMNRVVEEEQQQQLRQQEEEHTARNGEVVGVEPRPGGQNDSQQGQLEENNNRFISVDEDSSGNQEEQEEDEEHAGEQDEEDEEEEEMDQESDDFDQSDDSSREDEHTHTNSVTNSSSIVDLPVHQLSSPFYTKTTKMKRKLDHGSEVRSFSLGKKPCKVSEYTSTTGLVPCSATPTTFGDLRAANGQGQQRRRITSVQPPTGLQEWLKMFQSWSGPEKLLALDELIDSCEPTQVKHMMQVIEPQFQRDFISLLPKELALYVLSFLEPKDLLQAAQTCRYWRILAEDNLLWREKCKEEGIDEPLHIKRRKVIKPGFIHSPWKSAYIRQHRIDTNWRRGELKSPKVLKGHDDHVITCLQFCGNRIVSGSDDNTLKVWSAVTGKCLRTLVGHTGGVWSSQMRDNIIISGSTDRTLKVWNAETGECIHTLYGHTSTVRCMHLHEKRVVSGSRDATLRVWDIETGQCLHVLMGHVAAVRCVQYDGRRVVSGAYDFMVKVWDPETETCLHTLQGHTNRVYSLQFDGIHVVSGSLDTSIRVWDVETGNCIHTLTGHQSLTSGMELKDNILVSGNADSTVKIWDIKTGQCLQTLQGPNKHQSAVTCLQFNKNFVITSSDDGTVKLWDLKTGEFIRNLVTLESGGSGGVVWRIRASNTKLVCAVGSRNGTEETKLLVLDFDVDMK
GPR151 activ – activators of human GPR151; Q8TDV0; PathHunter beta-arrestin GPR151 cells, luminescence; activation, % at 11.2 µM; actives 1% (n = 650,000); AID 1508602; in the data active = activation above about 4.9%;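 note: 0% = median of compound wells and 100% = cells with positive control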
Starred values were filed as active, the others as inactive.

SMILES	MITF inh	TEAD-YAP inh	FBW7 act	GPR151 activ
Cc1ccc2c3c(ccc2n1)NC1=C(C(=O)CCC1)C3c1ccccc1C (stereo not drawn)	4	2	0	1
Cc1ccc2nc(/C(C#N)=C\c3ccc(C)o3)[nH]c2c1	2	-44	0	0
CCOC(=O)c1c(NC(=O)CSc2nnc(CNC(=O)c3ccc(C)c([N+](=O)[O-])c3)n2-c2cccc(C)c2C)sc2c1CCC2	-12	-5	0	0
CC1Oc2nc3ccccc3cc2CN(Cc2ccc(F)cc2)C1=O (stereo not drawn)	-1	32*	0	-1
CC(C)CCCC(C)C1CCC2C3CC=C4CC(OC(=O)CC(F)(F)F)CCC4(C)C3CCC12C (stereo not drawn)	7	9	0	0
CC(=O)Nc1ccc(-n2c(C)cc(C=C3C(=O)c4ccccc4C3=O)c2C)cc1	6	83*	0	-2
O=C(Cn1[nH]c(=O)c2ccccc2c1=O)Nc1nc2c(ccc3ccccc32)s1	-7	-1	0	2
O=C(N1CCN(c2ccccc2)CC1)C12CC3CC(CC(O)(C3)C1)C2	5	-7	0	-2
Cc1ccccc1OCc1nc2ccc(-c3ccnc(N)n3)cc2[nH]1	6	52*	0	1
CN(C)C(=O)C(=O)Nc1ccc(Cl)c(C(=O)N2CCC(Oc3ccc(Cl)cn3)CC2)c1	4	48*	0	0
O=C(CSCc1c(F)cccc1Cl)Nc1ccccc1	2	-17	0	2
COc1ccc(-n2c(SCC(=O)O)nc3c([nH]c4ccccc43)c2=O)cc1OC	-3	-2	0	1
Cn1c(CN2CCOCC2)nnc1SCC(N)=O	4	2	0	1
Cc1cc(C)cc(N2C(=O)CS(=O)(=O)C2c2cccc(Br)c2)c1 (stereo not drawn)	-2	8	0	0
O=C(Nc1cc(-c2ccccc2Oc2ccc(F)cc2)ccn1)C1CCOC1 (stereo not drawn)	22	26	1	3
O=C(N/N=C/c1cccc([N+](=O)[O-])c1O)c1cccs1	73*	-46	-1	1
Cc1sc2ncnc(Sc3nnc(N)s3)c2c1C	0	37*	0	1
O=C1c2cccc3cccc(c23)C(=O)N1CCN1CCNCC1	3	2	0	3
Oc1c(C(c2cccs2)N2CCN(c3ccccc3)CC2)ccc2cccnc12 (stereo not drawn)	18	87*	0	0
CCOc1ccc(Nc2nc(C3(C)CC(CC(C)C)C(=O)O3)cs2)cc1 (stereo not drawn)	7	7	0	0
Nc1nc2c(s1)CCc1c-2cnn1-c1ccccc1	-3	45*	0	-1
c1ccc(CNc2ccc3ncc(-c4ccc5c(c4)OCO5)n3n2)nc1	7	58*	0	1
CCN1CCN(c2ncn(-c3ccc(Nc4nccc(-c5cc(N6CCOCC6)cc(C(F)(F)F)c5)n4)cc3)n2)CC1	7	-6	0	-1
CCOC(=O)c1sc2nc(SCC(=O)Nc3cccc(C(F)(F)F)c3)n(Cc3ccc(Cl)cc3)c(=O)c2c1C	8	1	0	1
COc1ccc(C(=O)Oc2ccc(C=C3C(=O)NC(=O)NC3=O)cc2OC)cc1	9	8	-1	-2
SMILES	MITF inh	TEAD-YAP inh	FBW7 act	GPR151 activ
Cc1ccc(C)c(NC(=O)C(C)N2Cc3ccccc3C2=O)c1 (stereo not drawn)	-10	-5	0	0
CCCC(=O)Nc1nc2ccccc2s1	13	-39	0	-2
O=C(/C=C/Nc1ccc(O)cc1)c1ccc(Cl)cc1	9	-25	0	0
CCN(CC)C(=O)N1c2ccccc2C=Cc2ccccc21	-2	62*	0	0
Cc1ccccc1CNc1nc2nc(C)c(Cl)c(C)n2n1	-6	-7	0	-1
COc1ccccc1N1CCN(c2ncc(C(=O)N3CCCC3)c3ccccc23)CC1	3	6	0	0
O=C(N/N=C/c1ccc(O)c2ncccc12)c1ccc(F)cc1	113*	27	0	0
O=C(Nc1ccc(-c2nc3cccnc3s2)cc1)C1CC1	10	75*	0	-4
O=c1c(O)c(-c2cc(O)c(O)c(O)c2)oc2cc(O)cc(O)c12	82*	2	0	0
CC(C)(C)c1ccc2oc(-c3ccc(N)cc3)nc2c1	4	69*	0	0
Cc1ncn(-c2ccc(Nc3nccc(-c4ccc(N5CCCC(CO)C5)c(C#N)c4)n3)cc2)n1 (stereo not drawn)	9	46*	0	3
NC(=O)c1ccc(NC(=O)COC(=O)c2ccccc2I)cc1	15	4	0	2
O=C(N/N=C/c1ccc([N+](=O)[O-])s1)c1ccc(F)cc1	-7	45*	0	1
Cc1ccc(C2=C/C(=C/c3ccc(F)cc3)C(=O)O2)cc1	-4	4	0	-1
Cc1cc(NCc2cccnc2)nc2ccccc12	4	-7	0	0
Cc1ccn2cc(-c3ccc(O)c(O)c3)nc2c1	21	64*	0	-7
COC(=O)C1=CN(Cc2ccc(OC)c(OC)c2)C=C(C(=O)OC)C1c1ccc(OCc2ccccc2)c(OC)c1	-14	-19	0	1
O=C(Nc1ccc(Br)cc1)c1ccc(F)c(S(=O)(=O)NC2CCCCCC2)c1	-3	40*	0	0
COc1cccc(/C(C)=N/NC(=O)c2cc(-c3cccnc3)nc3ccccc23)c1	7	10	0	-1
COc1cccc(CN2CCNC(=O)C2CC(=O)N(C)Cc2ccno2)c1 (stereo not drawn)	-11	-5	0	-1
Cc1cccc(CN2CCN(C(=O)c3ccccc3F)CC2)c1	43	7	0	2
c1cnc2ccc(Nc3nc(NCc4nc5ccccc5[nH]4)c4ncn(-c5ccsc5)c4n3)cc2c1	-16	49*	42*	0
CCN(CC)C(=O)COc1ccc2c(C)cc(=O)oc2c1C	18	-11	0	0
COc1cc(C2C=C(c3ccccc3)Nc3ncnn32)cc(OC)c1OC (stereo not drawn)	11	61*	0	0
COC(CN(C)c1ccc(-c2ccc(O)cc2)cn1)OC	9	64*	0	1
SMILES	MITF inh	TEAD-YAP inh	FBW7 act	GPR151 activ
Oc1ccc(CCNc2nc(Nc3ncccn3)nc3c2ncn3-c2ccsc2)cc1	1	56*	0	-1
O=C(NCCc1nnc2n1CCN(Cc1ccc(OC(F)(F)F)cc1)CC2)c1ccoc1	-4	8	0	2
COc1ccc(OCc2n(CC(=O)OC3CC(C)CCC3C(C)C)c3ccccc3[n+]2C)cc1 (stereo not drawn)	8	41*	0	1
CCOC(=O)C(NC(=O)/C(=C\c1ccc(Br)cc1)NC(=O)c1ccccc1)C(C)O (stereo not drawn)	-6	-2	0	0
O=C1CC(N2CCN(c3ccc(F)cc3)CC2)C(=O)N1 (stereo not drawn)	0	-1	0	-1
Cc1ccc(C(=O)/C=C/Nc2ccc(O)cc2C)cc1	11	40*	0	-1
CCOc1ccc(NC2=C(N3CCOCC3)C(=O)c3ccccc3C2=O)cc1	54*	-25	0	1
O=C1CCCN1CCCNc1nc(Nc2ncccn2)nc2c1ncn2-c1ccsc1	-5	0	0	1
